Results from PubChem BioAssay (NCI).
Compounds without any hit were thinned out: in the full panel of roughly 83,000, 20% have a hit.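 Note: values are percent growth. 100 is the growth of untreated cells, values between 100 and 0 indicate rising inhibition; between -100 and 0 indicates cell death.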 A number with no mark means an inactive call. Calls of active or inactive are those of the source. The calls were made as follows: active = growth percent below 10; inactive = the rest.

Assays:
Assay in all cases: NCI-60 one-dose screen, 48 h (100 = growth as untreated, 0 = no growth, -100 = all killed)
Conditions in all cases: 10 µM unless noted
NCI-H23 lung = system: NCI-H23 lung
NCI-H226 lung = system: NCI-H226 lung
NCI-H322M lung = system: NCI-H322M lung
HOP-62 NSCLC = system: HOP-62 NSCLC
NCI-H460 lung = system: NCI-H460 lung
NCI-H522 lung = system: NCI-H522 lung
A549/ATCC NSCLC = system: A549/ATCC NSCLC
786-0 renal = system: 786-0 renal
COLO 205 colon = system: COLO 205 colon
DU-145 prostate = system: DU-145 prostate
K-562 leukemia = system: K-562 leukemia
MALME-3M melanoma = system: MALME-3M melanoma
MDA-MB-231 breast = system: MDA-MB-231 breast
RXF 393 renal = system: RXF 393 renal
SF-268 CNS = system: SF-268 CNS
SF-295 CNS = system: SF-295 CNS
SF-539 CNS = system: SF-539 CNS
UACC-257 melanoma = system: UACC-257 melanoma
M14 melanoma = system: M14 melanoma
HOP-92 NSCLC = system: HOP-92 NSCLC

Structure (SMILES)	growth (NCI-H23 lung)	growth (NCI-H226 lung)	growth (NCI-H322M lung)	growth (HOP-62 NSCLC)	growth (NCI-H460 lung)	growth (NCI-H522 lung)	growth (A549/ATCC NSCLC)	growth (786-0 renal)	growth (COLO 205 colon)	growth (DU-145 prostate)	growth (K-562 leukemia)	growth (MALME-3M melanoma)	growth (MDA-MB-231 breast)	growth (RXF 393 renal)	growth (SF-268 CNS)	growth (SF-295 CNS)	growth (SF-539 CNS)	growth (UACC-257 melanoma)	growth (M14 melanoma)	growth (HOP-92 NSCLC)
CC12CC[C@@H]3[C@]4(C)COC(c5cn[nH]c5-c5ccc(Br)cc5)O[C@@H]4CC[C@@]3(C)[C@@H]1CC(C1=CCOC1=O)O2 (some centres not stated)	57.3%	59.7%	66.1%	79.5%	35.4%	37.4%	35.5%	62.3%	39%	69.5%	19.4%	70.2%	66%	37%	50.1%	48.7%	69.9%	55.2%	38.8%	
O=C(NNc1nc2cc(C(F)(F)F)ccc2n2cccc12)c1cnccn1	-27.5% (active)	-53.5% (active)	-13.6% (active)	-73.4% (active)	-30.3% (active)	-60.2% (active)	-60.5% (active)	-99.1% (active)	-72.3% (active)	-57.5% (active)		-57.2% (active)	-66.8% (active)	-74% (active)	-53.4% (active)	-92.1% (active)	-83% (active)	-83.9% (active)	-81.9% (active)	-74% (active)
Cc1cnc(C(=O)NNc2nc3cc(F)ccc3n3c(C(=O)N4CC5CC(C4)N5)ccc23)cn1	51.1%	12.5%	35.4%	59.3%	9.91% (active)	57.8%	25.4%	-2.57% (active)	10.5%	48.8%		43%	43.7%	60.4%	33.9%	11%	8.21% (active)	25.5%	-22.8% (active)	65.2%
COc1ccc(C(=O)Nc2n[nH]c(Nc3ccccc3)c2C#N)cc1	110%	117%	106%	124%	101%	104%	117%	104%	106%	119%		97.8%	103%	118%	97.3%	92.8%	98.3%	137%	109%	125%
CN1CCN(c2ccc(C(=O)/C=C/c3ccc(Br)cc3)cc2)CC1	52.4%	12.6%	62.8%	22.1%	64.4%	52.8%	7.46% (active)	19.5%	-14.7% (active)	32.9%		74.4%	16.7%	31.5%	62.2%	35.2%	-34.9% (active)	25.4%	-36.3% (active)	13.2%
CCCCSc1nc(Nc2ccc(S(N)(=O)=O)cc2)c(C#N)c(-c2ccc(Cl)cc2)n1	26.1%	12.8%	73.8%	10.6%	7.9% (active)	63.8%	1.68% (active)	23%	55.2%	53%	5.58% (active)	22.9%	-36.1% (active)	16.8%	69.2%	8.15% (active)	-25.2% (active)	76%	10.6%	
O=C(NNc1nc2cc(F)ccc2n2c(CN3CCCCC3)ccc12)c1cnccn1	-21.3% (active)	-24.6% (active)	-7.19% (active)	-59.2% (active)	-11.7% (active)	-50.9% (active)	-76.8% (active)	-98.3% (active)	-50.5% (active)	-43.7% (active)		22.6%	-31.1% (active)	-83.3% (active)	-20.9% (active)	-92% (active)	-66% (active)	-81.1% (active)	-86.5% (active)	-24.8% (active)
Cc1cc2nc3c4ccccc4n(CC4=NCCN4)c3nc2cc1C	-56% (active)	23.9%	22.3%	-72.5% (active)	-84.1% (active)	2.32% (active)	-85.2% (active)	-97% (active)	43.8%	2.14% (active)	-13.1% (active)	-92.7% (active)	-43.2% (active)	-67.2% (active)	40.7%	-74.8% (active)	-94.2% (active)	-44.4% (active)	-79.2% (active)	
